An excerpt weighted towards active compounds, which were near 19% of everything screened.
DT40 TDP1 CPT = qHTS for Inhibitors of human tyrosyl-DNA phosphodiesterase 1 (TDP1): qHTS in cells in presence of CPT | chicken DT40 Tdp1-/-;hTDP1 cells + 20 nM CPT, ATP luminescence, 48 h | Potency, µM (doses to about 46.2 µM), without a hit: at the highest dose activity change, negative = growth inhibition, most hits filed as inhibitors | hit rate 12% among 420,000 | AID 686979, 2013; also: potency is read from the fitted curve at half-maximal effect; % is scaled to controls: 0 for no effect and ±100 for the full control effect; nearly all actives have a fitted effect of over 55% in size
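Chicken DT40 Tdp1-/- cells complemented with human TDP1, 400 cells/well, exposed to compounds plus 20 nM camptothecin for at least 48 h at 37 C; viability read as ATP content by CellTiter-Glo luminescence.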
HepG2 tox = qHTS for Inhibitors of TGF-b: Cytotox Counterscreen; HepG2 CAGA-GFP viability, ATP luminescence, 18 h; Potency, µM (series often up to 46.1 µM), without a hit: at the top dose activity change, negative = cytotoxicity, actives largely listed as cytotoxic; hit rate 0.76% among 410,000; AID 588856, 2011; also: potency is read from the fitted curve at half-maximal effect
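HepG2 CAGA-GFP cells (1000/well, DMEM with 1% FBS) received compound, then TGF-beta at 500 pg/mL final, and were incubated 18 hours at 37 degrees C. Viability was read by CellTiter-Glo luminescence. Media-only wells were set as complete cell-killing and DMSO as no toxicity.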
DT40 TDP1 no CPT = qHTS for Inhibitors of human tyrosyl-DNA phosphodiesterase 1 (TDP1): qHTS in cells in absence of CPT; AID 686978, 2013; hit rate 15% among 420,000; Potency, µM (titrated, usually from 46.2 µM), for the others: at the top dose activity change, negative = growth inhibition, hits mostly inhibitors; DT40 Tdp1-/- hTDP1 cells, no CPT, ATP luminescence, 48 h; also: potency is read from the fitted curve at half-maximal effect; % is scaled to controls: 0 for no effect and ±100 for the full control effect; nearly all actives have a fitted effect of over 55% in size
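Stably hTDP1-transfected Tdp1-null chicken DT40 cells were treated with library compounds minus camptothecin and grown for at least 48 hr at 37 °C, after which cellular ATP was quantified by luminescence.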
TGFb SMAD3 inh = qHTS for Inhibitors of TGF-b. HepG2 CAGA-GFP TGF-b/SMAD3 reporter, GFP fluorescence, 18 h; TGF-beta stimulated, 500 pg/mL final. Potency, µM (series often up to 46.1 µM), for inactives: at the top dose activity, negative = inhibition, actives largely listed as inhibitors. hit rate 1.2% among 410,000; also: potency is read from the fitted curve at half-maximal effect; % is scaled to controls: 0 for no effect and ±100 for the full control effect; nearly all actives have a fitted effect of over 65% in size
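Cell-based qHTS in HEPG2 carrying a CAGA-GFP Smad reporter; compounds added before 500 pg/mL final TGF-beta, 18 h incubation at 37 degrees C, GFP fluorescence quantified per cell by imaging cytometry.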
IL1B secr inh = qHTS for Inhibitors of Inflammasome Signaling: IL-1-beta AlphaLISA Primary Screen; hit rate 4.7% among 360,000; AID 743279, 2014; activity change, % at 57.5 µM; THP-1 LPS/ATP IL-1B secretion, AlphaLISA, 16 h; hits give low values; in the data active = activity change below about -50%; inconclusive = mostly about -30% to -49%; also: % is scaled to controls: 0 for no effect and ±100 for the full control effect
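Secreted IL-1B measured by AlphaLISA bead assay after 16 h compound exposure of THP-1 cells; compounds (final up to 57.5 uM) added 1 h before LPS (250 ng/mL) and ATP (1.25 mM) stimulation; lower signal means less secretion.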
TDP1 block = qHTS Assay for Inhibitors of Tyrosyl-DNA Phosphodiesterase (TDP1) | Potency, µM (top dose mostly 130 µM), for the others: top-dose activity change, negative = inhibition, actives largely listed as inhibitors | hit rate 0.28% among 350,000 | recombinant TDP1, AlphaScreen DNA substrate cleavage | AID 485290, 2010; also: potency is read from the fitted curve at half-maximal effect; % is scaled to controls: 0 for no effect and ±100 for the full control effect; nearly all actives have a fitted effect of over 40% in size
Target sequence (Q9NUW8 whole entry, looked up): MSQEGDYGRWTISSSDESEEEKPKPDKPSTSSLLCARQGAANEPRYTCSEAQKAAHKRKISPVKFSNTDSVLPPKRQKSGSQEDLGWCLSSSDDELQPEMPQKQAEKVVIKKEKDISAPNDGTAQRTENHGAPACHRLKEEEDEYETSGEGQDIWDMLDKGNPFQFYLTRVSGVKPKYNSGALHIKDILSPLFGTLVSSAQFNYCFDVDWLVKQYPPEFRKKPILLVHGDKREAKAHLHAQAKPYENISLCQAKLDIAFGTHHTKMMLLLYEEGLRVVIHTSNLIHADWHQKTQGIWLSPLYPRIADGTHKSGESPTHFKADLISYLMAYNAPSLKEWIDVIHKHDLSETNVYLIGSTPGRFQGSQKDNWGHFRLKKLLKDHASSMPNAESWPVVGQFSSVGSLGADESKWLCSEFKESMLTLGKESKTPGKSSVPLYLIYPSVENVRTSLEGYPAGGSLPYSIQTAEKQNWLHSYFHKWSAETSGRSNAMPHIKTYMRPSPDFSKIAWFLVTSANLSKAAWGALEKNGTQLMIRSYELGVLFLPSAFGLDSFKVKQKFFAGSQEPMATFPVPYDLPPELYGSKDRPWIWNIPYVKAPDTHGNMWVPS
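Recombinant human Tdp1 (E. coli-expressed, 1 nM final) preincubated with compounds 15 min at room temperature, then 5'-biotin/3'-phosphotyrosine-FITC DNA substrate (15 nM final) added for 5 min. AlphaScreen beads (10 ug/ml final) added 10 min; cleavage lowers signal.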
Active calls of the source: *; ! = not active in a repeat; [ ] = another dose, or the depositor's remark. Unless noted, calls follow the shape of the dose curve; as a rule, active = well fitted curve in the direction sought with a large enough effect; inconclusive = small, poorly fitted or top-dose-only effect, or another doubt; inactive = no such curve, though single readings can be large; an effect the other way counts as inactive or inconclusive.

For CCOc1ccc(CN(CCc2ccc3c(c2)OCO3)Cc2cc(OC)ccc2O)cc1 the results were DT40 TDP1 CPT inconclusive, HepG2 tox -47%, DT40 TDP1 no CPT 18µM*, TGFb SMAD3 inh inconclusive and TDP1 block 4%.
Screening CCN(CC)S(=O)(=O)c1ccc2c(c1)c(=O)c(C(=O)NCc1ccccc1OC)cn2C returned DT40 TDP1 CPT 23µM*, HepG2 tox -5%, DT40 TDP1 no CPT 18µM*, TGFb SMAD3 inh -4% and TDP1 block 2%.
`CCc1ccc(-n2nc(C)c3c2NC(=O)CSC3c2ccc(C(=O)OC)cc2)cc1` (stereo not drawn) gave DT40 TDP1 CPT 15µM*, HepG2 tox -25%, DT40 TDP1 no CPT 13µM*, TGFb SMAD3 inh -19% and TDP1 block 9%.
Screening CN1[C@@H](CC(=O)c2ccccc2)CCC[C@H]1C[C@H](O)c1ccccc1 returned DT40 TDP1 CPT 24µM*!, HepG2 tox 3%, DT40 TDP1 no CPT 21µM*!, TGFb SMAD3 inh 0%, IL1B secr inh -18 and TDP1 block 7%.
`C[C@H](NC(=O)[C@@H](N)Cc1ccc(O)cc1)C(=O)N[C@@H](Cc1ccccc1)C(=O)NCC(=O)N[C@@H](Cc1ccc(O)cc1)C(=O)N1CCC[C@H]1C(=O)N[C@@H](CO)C(N)=O` gave DT40 TDP1 CPT 4%[4.12 µM], DT40 TDP1 no CPT 3%[4.12 µM] and TDP1 block 6%.
Cc1nnc(N2CCC(C(=O)NCc3ccc(N(C)C)cc3)CC2)c2nn(-c3ccccc3)c(C)c12 was read as DT40 TDP1 CPT inconclusive, HepG2 tox -16%, DT40 TDP1 no CPT inconclusive, TGFb SMAD3 inh -3% and TDP1 block 8%.
Screening C[C@@H]1O[C@@H](O[C@H]2C[C@@H](O)[C@]3(CO)[C@H]4[C@H](O)C[C@]5(C)[C@@H](C6COC(=O)C6)CC[C@]5(O)[C@@H]4CC[C@]3(O)C2)[C@H](O)[C@H](O)[C@H]1O (stereo partly drawn) returned DT40 TDP1 CPT -9%, HepG2 tox -50%, DT40 TDP1 no CPT inconclusive, TGFb SMAD3 inh inconclusive, IL1B secr inh 0 and TDP1 block -5%.
`Cc1ccc(C)c(S(=O)(=O)c2nnn3c2nc(N2CCCC2)c2sccc23)c1` gave DT40 TDP1 CPT 16µM*, HepG2 tox -22%, DT40 TDP1 no CPT inconclusive, TGFb SMAD3 inh 8% and TDP1 block 0%.
`Nc1nonc1C(=O)N/N=C/c1ccc([N+](=O)[O-])o1` gave DT40 TDP1 CPT 7.3µM*, HepG2 tox -90%, DT40 TDP1 no CPT 9.2µM*, TGFb SMAD3 inh 16µM*, IL1B secr inh -87* and TDP1 block -2%.
Cl/C=C/CCl was read as TDP1 block 8%.
For COc1ccc(NC(=O)Cn2c(=O)oc3cc(S(=O)(=O)N4CCC(C)CC4)ccc32)c(OC)c1 the results were DT40 TDP1 CPT 21µM*, HepG2 tox -30%, DT40 TDP1 no CPT 8.2µM*, TGFb SMAD3 inh 13µM* and TDP1 block 4%.
Screening CCN(CC)c1ccc(/C=C/[N+](=O)[O-])cc1 returned DT40 TDP1 CPT inconclusive, HepG2 tox -55%, DT40 TDP1 no CPT 16µM*, TGFb SMAD3 inh inconclusive, IL1B secr inh -18 and TDP1 block 8%.
For CN(C)c1ccc(C=Cc2ccnc3c(O)cccc23)cc1 the results were DT40 TDP1 CPT inconclusive, HepG2 tox -19%, DT40 TDP1 no CPT 13µM*, TGFb SMAD3 inh 22% and IL1B secr inh 64.
C=CC[C@]1(O)CC[C@H]2[C@@H]3CCC4=CCCC[C@@H]4[C@H]3CC[C@@]21C was read as DT40 TDP1 CPT -29% and DT40 TDP1 no CPT 0%.
`COCCCn1c(N)c(C(=O)NCCC(C)C)c2nc3ccccc3nc21` gave DT40 TDP1 CPT inconclusive, HepG2 tox -100%, DT40 TDP1 no CPT inconclusive, TGFb SMAD3 inh inconclusive, IL1B secr inh -53* and TDP1 block inconclusive.
`C[C@@H]1O[C@@H](O[C@@H]2C=C3CCC4C(CC[C@]5(C)[C@@H](c6ccc(=O)oc6)CC[C@]45O)[C@@]3(C)CC2)[C@H](O)[C@H](O)[C@H]1O` (stereo partly drawn) gave DT40 TDP1 CPT 0.058µM*, HepG2 tox -68%, DT40 TDP1 no CPT 0.015µM*, TGFb SMAD3 inh -98% and IL1B secr inh -52*.
For COC(=O)C1=C(c2ccccc2)C[C@@H]2CC[C@H]1N2C(=O)N1CCCC1 the results were DT40 TDP1 CPT inconclusive, HepG2 tox 0%, DT40 TDP1 no CPT 16µM*, TGFb SMAD3 inh inconclusive and IL1B secr inh 4.
CCC(=NCC1CCCO1)c1c(O)n(-c2ccc(OC)cc2)c(=O)[nH]c1=O (stereo not drawn) was read as DT40 TDP1 CPT 15%, HepG2 tox 17%, DT40 TDP1 no CPT 1%, TGFb SMAD3 inh 7%, IL1B secr inh -4 and TDP1 block -3%.
`C=C(C)C(=O)CP(=O)(OCC)OCC` gave TDP1 block 0%.
Screening CCCCCCOc1ccc(CN2CCN(CC)CC2)cc1 returned DT40 TDP1 CPT inconclusive, HepG2 tox -32%, DT40 TDP1 no CPT 23µM*, TGFb SMAD3 inh inconclusive, IL1B secr inh inconclusive and TDP1 block 5%.
For Cc1ccc(NC(=O)CN2C(=O)CN=C(c3ccccc3)c3ccccc32)cc1 the results were DT40 TDP1 CPT inconclusive, HepG2 tox 4%, DT40 TDP1 no CPT inconclusive, TGFb SMAD3 inh 0% and TDP1 block 9%.
Cc1ccc(NS(=O)(=O)c2ccc(Cl)c(N=Nc3c(O)[nH]c(=O)[nH]c3=O)c2)cc1Cl was read as DT40 TDP1 CPT -8%, HepG2 tox -37%, DT40 TDP1 no CPT -4%, TGFb SMAD3 inh 1%, IL1B secr inh 3 and TDP1 block -8%.
For COC(=O)C1=C(c2cccc(C#N)c2)C[C@@H]2CC[C@H]1N2C(=O)NCCO the results were DT40 TDP1 CPT -2%, HepG2 tox 0%, DT40 TDP1 no CPT 4%, TGFb SMAD3 inh -5%, IL1B secr inh 6 and TDP1 block 0%.
`FC(F)(F)c1ccccc1CNCCc1c[nH]c2ccccc12` gave DT40 TDP1 CPT inconclusive, HepG2 tox -55%, DT40 TDP1 no CPT 15µM*, TGFb SMAD3 inh -18% and IL1B secr inh -4.
Screening CCC(C)(C)NC(=O)Cn1c(=O)oc2cc(S(=O)(=O)N3CC(C)CC(C)C3)ccc21 (stereo not drawn) returned DT40 TDP1 CPT inconclusive, HepG2 tox 2%, DT40 TDP1 no CPT -19%, TGFb SMAD3 inh -9%, IL1B secr inh -23 and TDP1 block 2%.

Screening data: PubChem BioAssay, National Center for Advancing Translational Sciences (NCATS)
